# Measurements published in PubChem BioAssay (Tox21).
# Inconclusive results are not listed. A call without a number means that no potency is given here. Calls of active or inactive are those of the source. Unless noted, calls come from the whole dose curve; as a rule, active = well fitted curve in the direction sought with a large enough effect in the repeat runs; inconclusive = weak or mixed curves; inactive = no such curve, though single readings can be large; an effect the other way counts as inactive or inconclusive.
# How the values were obtained:
# [1] = target: Estrogen receptor beta (Homo sapiens) (UniProt Q92731); test: qHTS assay to identify small molecule agonists of the estrogen receptor beta (ER-beta) signaling pathway (AID 1259377; active = well fitted activation curve with a large enough effect in the signal ratio in the repeat runs, not every such curve was filed as active; the % refers to the signal ratio; note: potency is the fitted concentration of half-maximal effect)
# Method in brief: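 ER-beta-UAS-bla HEK293T (GripTite) cells carrying a UAS-driven beta-lactamase reporter, in medium with 2% charcoal-stripped FBS, were exposed to compounds for 16 hr at 37C; LiveBLAzer B/G FRET substrate was then added and fluorescence read after 2 hours at room temperature.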
# [2] = target: Estrogen receptor beta (Homo sapiens) (UniProt Q92731); test: qHTS assay to identify small molecule antagonists of the estrogen receptor beta (ER-beta) signaling pathway (AID 1259378; active = well fitted inhibition curve with a large enough effect in the signal ratio in the repeat runs, not every such curve was filed as active; the % refers to the signal ratio)
# Method in brief: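 ER-beta-UAS-bla HEK293T (GripTite) cells in 2% charcoal-stripped FBS medium were preincubated 6 hr at 37C, dosed with compound, then stimulated with 1 nM E2 (final) for 16 hr; beta-lactamase reporter read by B/G FRET fluorescence after 2 hr substrate loading.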
# [3] = qHTS assay to identify small molecule agonists of the androgen receptor (AR) signaling pathway in the presence of an antagonist - cell viability counter screen (AID 1259379); note: nearly all actives have a fitted effect of over 25% in size; note: potency is the fitted concentration of half-maximal effect
# Method in brief: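 Viability counter screen: CellTiter-Fluor fluorescence, measured in the same wells as the luciferase read-out. MDA-kb2 cells, 3,000/well, with nilutamide at 3.0uM final and compounds at 15 concentrations, 16 hr at 37C, 0% CO2.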
# [4] = qHTS assay to identify small molecule agonists of the estrogen receptor beta (ER-beta) signaling pathway - cell viability counter screen (AID 1259380); note: nearly all actives have a fitted effect of over 30% in size
# Method in brief: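 Luminescence read-out (CellTiter-Glo, 30 min, room temp) taken in the same wells as the beta-lactamase reporter assay; ER-beta-UAS-bla HEK293T cells exposed to DMSO-dissolved compounds for 16 hr at 37C in 2% charcoal-stripped FBS medium.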
# [5] = qHTS assay to identify small molecule antagonists of the estrogen receptor beta (ER-beta) signaling pathway - cell viability counter screen (AID 1259382); note: series mostly up to about 92 µM; nearly all actives have a fitted effect of over 55% in size
# Method in brief: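 Luminescent ATP read-out (CellTiter-Glo, 30 min, RT) taken in the same wells as the bla reporter assay. HEK293T ER-beta-UAS-bla cells in 2% charcoal-stripped FBS were exposed to compounds with 1nM E2 for 16 hr at 37C.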
# [6] = target: Estrogen receptor (Homo sapiens) (UniProt P03372); test: qHTS assay to identify small molecule agonists of the estrogen receptor alpha (ER-alpha) signaling pathway in the presence of an antagonist (AID 1259383; calls by dose curve; note: top concentration of the series differs between compounds; nearly all actives have a fitted effect of over 15% in size)
# Method in brief: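 Luciferase luminescence (ONE-Glo, 30min at room temperature) measured in VM7Luc4E2 cells after 22hr compound exposure at 15 concentrations, with 10.0nM ICI-182,780 final present; cells express endogenous ER-alpha and carry four EREs upstream of luciferase.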
# [7] = qHTS assay to identify small molecule agonists or antagonists of the thyroid stimulating hormone receptor (TSHR) signaling pathway - wild type cell line counter screen (AID 1259384; calls by dose curve)
# Method in brief: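 Wild-type HEK293 cells were plated 18 h at 37 C/5% CO2, pin-dosed with compound plus Ro20-1724 medium, held 30 min at room temperature, then given cAMP-d2 and anti-cAMP-cryptate; fluorescence was read after 1 h. Fifteen concentrations, triplicate.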
# [8] = target: Thyrotropin receptor (Homo sapiens) (UniProt P16473); test: qHTS assay to identify small molecule antagonists of the thyroid stimulating hormone receptor (TSHR) signaling pathway (AID 1259385; calls by dose curve; note: nearly all actives have a fitted effect of over 20% in size)
# Method in brief: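 TSHR-HEK293 cells were plated and held 18 h at 37C/5% CO2, then given compound plus Ro20-1724 and stimulated with TSH at 1.5 ng/mL final. After 30 min at room temperature, cAMP was detected with cAMP-d2/anti-cAMP-cryptate (1 h) by fluorescence.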
# [9] = qHTS assay to identify small molecule agonists of the estrogen receptor alpha (ER-alpha) signaling pathway in the presence of an antagonist - cell viability counter screen (AID 1259386);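 note: cells exposed to compounds for 22 h at 37 °C before the viability read; nearly all actives have a fitted effect of over 30% in size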; note: potency is the fitted concentration of half-maximal effect
# Method in brief: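 Read-out: CellTiter-Fluor fluorescence after 1hr reagent incubation, measured in the same wells as the luciferase readout. VM7Luc4E2 cells were exposed to 15 compound concentrations with 10.0nM ICI-182,780 for 22hr at 37C.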
# [10] = target: Progesterone receptor (Homo sapiens) (UniProt P06401); test: qHTS assay to identify small molecule agonists of the progesterone receptor (PR) signaling pathway (AID 1346784; calls by dose curve; note: nearly all actives have a fitted effect of over 30% in size)
# Method in brief: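 PR-UAS-bla HEK 293T cells carrying a UAS-driven beta-lactamase reporter were seeded in medium with 2% charcoal-stripped FBS, preincubated 6 hr at 37C, then exposed to compounds in DMSO for 16 hr; agonism was read by LiveBLAzer B/G FRET fluorescence.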
# [11] = target: Progesterone receptor (Homo sapiens) (UniProt P06401); test: qHTS assay to identify small molecule antagonists of the progesterone receptor (PR) signaling pathway (AID 1346795; active = well fitted inhibition curve with a large enough effect in the signal ratio in the repeat runs, not every such curve was filed as active; the % refers to the signal ratio; note: potency is the fitted concentration of half-maximal effect)
# Method in brief: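 PR-UAS-bla HEK293T cells carrying a UAS-driven beta-lactamase reporter were plated in medium with 2% charcoal-stripped FBS and rested 6 hr at 37C. Compounds were added with 1 nM R5020 (final) for 16 hr, then FRET substrate loaded 2 hr at room temperature.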
# [12] = qHTS assay to identify small molecule antagonists of the progesterone receptor (PR) signaling pathway - cell viability counter screen (AID 1346798); note: series mostly up to about 92 µM; nearly all actives have a fitted effect of over 50% in size
# Method in brief: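 PR-UAS-bla HEK293T cells in medium with 2% charcoal-stripped FBS were treated with compounds plus R5020 for 16 hr at 37C. Cell viability was then read by CellTiter-Glo luminescence after 30 min at room temperature in the same wells.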
# [13] = qHTS assay to identify small molecule agonists of the progesterone receptor (PR) signaling pathway - cell viability counter screen (AID 1346799; calls by dose curve; note: nearly all actives have a fitted effect of over 45% in size)
# Method in brief: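 PR-UAS-bla HEK293T cells, 3,000 per well in medium with 2% charcoal-stripped FBS, were preincubated 6 hr at 37C, then exposed to compounds for 16 hr; viability was read as CellTiter-Glo luminescence after 30 min at room temperature.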
# [14] = qHTS assay to identify small molecule antagonists of the TGF-beta/Smad signaling pathway - cell viability counter screen (AID 1346824); note: nearly all actives have a fitted effect of over 50% in size
# Method in brief: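 SBE-bla HEK 293T cells were plated overnight at 37 C, then given compounds in DMSO plus TGF-beta1 (added as 0.25 ng/mL solution) for 5 hr. After the bla read, CellTiter-Glo was added to the same wells and luminescence read after 30 min at room temperature.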
# [15] = qHTS assay to identify small molecule agonists of the TGF-beta/Smad signaling pathway - cell viability counter screen (AID 1346829); note: top concentration of the series differs between compounds; nearly all actives have a fitted effect of over 45% in size
# Method in brief: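 In parallel with the Smad reporter read, viability of HEK 293T cells stably carrying SBE-bla is quantified by ATP luminescence following 5 hr compound treatment.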
# [16] = qHTS assay to identify small molecule agonists of the TGF-beta/Smad signaling pathway (AID 1346859; active = well fitted activation curve with a large enough effect in the signal ratio in the repeat runs, not every such curve was filed as active; the % refers to the signal ratio; note: series mostly up to about 77 µM)
# Method in brief: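 HEK 293T cells stably carrying a beta-lactamase reporter driven by the Smad binding element were seeded overnight, exposed to DMSO-dissolved compounds for 5 hr at 37 C, 5% CO2, then loaded with FRET substrate for 2 hr at room temperature.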
# [17] = Human pregnane X receptor (PXR) small molecule agonists, qHTS cell viability counter screen (AID 1346977); note: nearly all actives have a fitted effect of over 50% in size; note: potency is the fitted concentration of half-maximal effect
# Method in brief: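 PXR-Luc HepG2 cells in medium with 5% charcoal-stripped FBS were pre-incubated 5hr, then exposed to compounds for 24hr at 37C. Viability was read in the same wells by CellTiter-Fluor fluorescence, reagent added after 23hr with a 1hr incubation.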
# [18] = target: Thyrotropin-releasing hormone receptor (Homo sapiens) (UniProt P34981); test: qHTS assay to identify small molecule antagonists of the thyrotropin-releasing hormone receptor (TRHR) signaling pathway (AID 1346877; active = well fitted inhibition curve with a large enough effect in the repeat runs, not every such curve was filed as active; note: series mostly up to about 51 µM)
# Method in brief: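 HEK293/TRHR cells, 18 h, 37 °C; Ca2+ dye 2 h; cpd 5 min RT; TRH 1 nM final; fluorescence read 3 min, 1 s intervals; 15 concs, triplicate.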
# [19] = target: Thyrotropin-releasing hormone receptor (Homo sapiens) (UniProt P34981); test: qHTS assay to identify small molecule agonists of the thyrotropin-releasing hormone receptor (TRHR) signaling pathway (AID 1346891; calls by dose curve; note: series mostly up to about 58 µM)
# Method in brief: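 TRHR-expressing HEK293 cells were plated 18 h at 37 °C/5% CO2, loaded with calcium dye 2 h at 37 °C, then given compound in DMSO; fluorescence was read kinetically for 3 min at 1 s intervals.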
# Thyrotropin receptor (Homo sapiens), sequence (P16473 whole entry, looked up): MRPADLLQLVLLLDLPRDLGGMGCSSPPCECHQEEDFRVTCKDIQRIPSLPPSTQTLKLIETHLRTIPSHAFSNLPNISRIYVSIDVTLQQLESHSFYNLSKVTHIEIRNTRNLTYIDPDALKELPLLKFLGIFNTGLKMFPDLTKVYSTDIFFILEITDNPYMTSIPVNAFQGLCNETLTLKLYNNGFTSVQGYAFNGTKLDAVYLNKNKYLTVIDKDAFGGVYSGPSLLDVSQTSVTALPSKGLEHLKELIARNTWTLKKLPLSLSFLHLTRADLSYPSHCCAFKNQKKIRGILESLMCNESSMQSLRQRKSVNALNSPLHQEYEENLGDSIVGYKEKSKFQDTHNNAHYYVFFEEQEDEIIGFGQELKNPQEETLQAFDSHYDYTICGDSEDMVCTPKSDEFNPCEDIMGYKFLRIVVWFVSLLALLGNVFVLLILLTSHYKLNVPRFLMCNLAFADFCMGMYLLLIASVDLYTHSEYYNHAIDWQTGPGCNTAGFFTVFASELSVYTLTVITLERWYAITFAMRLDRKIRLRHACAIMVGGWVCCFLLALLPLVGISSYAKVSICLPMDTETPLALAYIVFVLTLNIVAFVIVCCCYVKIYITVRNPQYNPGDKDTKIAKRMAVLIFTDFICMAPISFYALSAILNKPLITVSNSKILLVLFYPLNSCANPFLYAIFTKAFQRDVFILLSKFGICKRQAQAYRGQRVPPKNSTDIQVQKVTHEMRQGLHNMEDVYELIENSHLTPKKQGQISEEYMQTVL
# Progesterone receptor (Homo sapiens), sequence (P06401 whole entry, looked up): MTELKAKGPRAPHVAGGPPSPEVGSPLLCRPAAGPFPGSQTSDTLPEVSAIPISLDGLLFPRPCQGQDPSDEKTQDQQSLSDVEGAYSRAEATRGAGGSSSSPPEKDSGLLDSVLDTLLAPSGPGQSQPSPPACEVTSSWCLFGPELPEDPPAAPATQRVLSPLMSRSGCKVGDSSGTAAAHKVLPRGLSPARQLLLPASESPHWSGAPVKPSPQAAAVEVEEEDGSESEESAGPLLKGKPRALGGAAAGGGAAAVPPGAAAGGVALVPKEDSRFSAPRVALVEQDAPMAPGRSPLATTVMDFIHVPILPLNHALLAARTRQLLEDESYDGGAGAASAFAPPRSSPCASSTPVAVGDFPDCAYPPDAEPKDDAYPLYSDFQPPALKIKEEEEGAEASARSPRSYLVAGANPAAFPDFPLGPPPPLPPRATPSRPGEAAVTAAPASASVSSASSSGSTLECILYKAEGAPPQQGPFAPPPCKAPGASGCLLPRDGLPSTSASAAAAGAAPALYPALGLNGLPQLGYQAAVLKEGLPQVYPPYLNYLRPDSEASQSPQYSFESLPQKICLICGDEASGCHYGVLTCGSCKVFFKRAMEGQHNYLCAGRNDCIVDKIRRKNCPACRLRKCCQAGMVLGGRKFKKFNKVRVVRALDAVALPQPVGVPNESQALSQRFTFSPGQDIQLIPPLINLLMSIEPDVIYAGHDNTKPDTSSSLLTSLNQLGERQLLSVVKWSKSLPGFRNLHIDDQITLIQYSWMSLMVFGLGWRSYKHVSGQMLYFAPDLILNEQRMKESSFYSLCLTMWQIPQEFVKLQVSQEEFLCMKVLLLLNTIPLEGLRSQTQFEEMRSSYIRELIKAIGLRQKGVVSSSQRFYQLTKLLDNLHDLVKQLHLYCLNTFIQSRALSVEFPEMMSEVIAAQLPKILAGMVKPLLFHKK
# Estrogen receptor (Homo sapiens), sequence (P03372 whole entry, looked up): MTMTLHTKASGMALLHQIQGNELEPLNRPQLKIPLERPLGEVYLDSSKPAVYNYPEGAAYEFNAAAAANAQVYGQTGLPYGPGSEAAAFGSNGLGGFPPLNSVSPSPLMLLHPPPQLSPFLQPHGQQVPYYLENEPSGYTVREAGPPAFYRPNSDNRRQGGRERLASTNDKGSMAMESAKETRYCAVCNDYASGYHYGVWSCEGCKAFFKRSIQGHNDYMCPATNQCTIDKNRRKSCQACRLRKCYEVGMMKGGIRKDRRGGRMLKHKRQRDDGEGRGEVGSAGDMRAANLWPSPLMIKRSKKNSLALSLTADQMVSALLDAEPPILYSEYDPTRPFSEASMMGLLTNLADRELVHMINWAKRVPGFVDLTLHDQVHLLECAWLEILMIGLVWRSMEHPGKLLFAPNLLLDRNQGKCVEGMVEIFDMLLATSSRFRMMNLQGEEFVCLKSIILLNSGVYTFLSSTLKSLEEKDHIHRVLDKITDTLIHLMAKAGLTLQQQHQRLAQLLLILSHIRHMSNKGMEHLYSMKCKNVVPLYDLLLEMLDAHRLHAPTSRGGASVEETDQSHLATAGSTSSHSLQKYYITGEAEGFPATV
# Thyrotropin-releasing hormone receptor (Homo sapiens), sequence (P34981 whole entry, looked up): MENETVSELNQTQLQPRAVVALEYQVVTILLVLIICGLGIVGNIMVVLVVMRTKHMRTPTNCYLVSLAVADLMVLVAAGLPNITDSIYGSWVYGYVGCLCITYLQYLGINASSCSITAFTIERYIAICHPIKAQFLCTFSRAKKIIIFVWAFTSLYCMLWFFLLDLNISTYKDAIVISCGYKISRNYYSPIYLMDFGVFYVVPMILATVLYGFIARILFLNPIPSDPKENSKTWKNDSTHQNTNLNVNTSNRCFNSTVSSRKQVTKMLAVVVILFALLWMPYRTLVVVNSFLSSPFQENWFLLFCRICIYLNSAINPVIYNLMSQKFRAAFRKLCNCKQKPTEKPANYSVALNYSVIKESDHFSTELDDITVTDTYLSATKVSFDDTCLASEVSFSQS
# Estrogen receptor beta (Homo sapiens), sequence (Q92731 whole entry, looked up): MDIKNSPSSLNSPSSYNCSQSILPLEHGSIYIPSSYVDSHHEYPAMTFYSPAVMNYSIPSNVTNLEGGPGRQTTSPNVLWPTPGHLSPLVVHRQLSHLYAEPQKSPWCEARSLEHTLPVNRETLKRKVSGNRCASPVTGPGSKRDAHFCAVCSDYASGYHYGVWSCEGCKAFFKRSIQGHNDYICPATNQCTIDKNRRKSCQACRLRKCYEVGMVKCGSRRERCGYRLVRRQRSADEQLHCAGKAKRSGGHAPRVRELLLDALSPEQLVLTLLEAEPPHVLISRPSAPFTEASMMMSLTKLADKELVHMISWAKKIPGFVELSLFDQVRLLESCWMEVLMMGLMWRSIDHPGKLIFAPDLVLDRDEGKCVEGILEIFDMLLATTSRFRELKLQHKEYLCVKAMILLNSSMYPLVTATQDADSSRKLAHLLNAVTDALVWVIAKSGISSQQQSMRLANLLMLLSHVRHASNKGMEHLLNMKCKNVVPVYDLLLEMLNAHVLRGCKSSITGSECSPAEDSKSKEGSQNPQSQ
SMILES,Potency [1],outcome [2],Potency [3],Potency [4],Potency [5],Potency [6],outcome [7],outcome [8],Potency [9],Potency [10],Potency [11],Potency [12],Potency [13],outcome [14],Potency [15],outcome [16],Potency [17],Potency [18],outcome [19]
O=P(O)(O)CN(CP(=O)(O)O)CP(=O)(O)O,inactive,inactive,inactive,inactive,inactive,inactive,inactive,inactive,inactive,inactive,inactive,inactive,inactive,inactive,inactive,inactive,inactive,,
CCOC1Oc2ccc(OS(C)(=O)=O)cc2C1(C)C (centres undefined),inactive,inactive,68 µM (active),inactive,inactive,inactive,inactive,inactive,inactive,,30.4 µM (active),,,inactive,inactive,inactive,,,
CCC(C(N)=O)N1CCCC1=O (centres undefined),inactive,inactive,inactive,inactive,inactive,inactive,inactive,inactive,inactive,inactive,inactive,inactive,inactive,inactive,inactive,inactive,inactive,inactive,inactive
CN(CCO)CCO,inactive,inactive,inactive,inactive,inactive,inactive,inactive,inactive,inactive,,inactive,inactive,inactive,inactive,inactive,inactive,inactive,inactive,inactive
[P]#[In],inactive,inactive,inactive,inactive,inactive,,inactive,inactive,inactive,,,inactive,inactive,inactive,inactive,inactive,,,inactive
ClCCCCl,inactive,inactive,inactive,inactive,inactive,,inactive,inactive,inactive,inactive,inactive,inactive,inactive,inactive,inactive,,inactive,inactive,inactive
CC(=NC#N)N(C)Cc1ccc(Cl)nc1,inactive,inactive,inactive,inactive,inactive,,,inactive,inactive,inactive,inactive,inactive,inactive,inactive,inactive,inactive,inactive,inactive,inactive
Cn1c(N)nc2c3cccnc3ccc21,inactive,inactive,inactive,inactive,inactive,inactive,,,26 µM (active),inactive,inactive,inactive,inactive,,inactive,,26 µM (active),inactive,inactive
CCN(CCO)CCn1c(Cc2ccccc2)nc2c1c(=O)n(C)c(=O)n2C,inactive,inactive,inactive,inactive,inactive,inactive,,,inactive,inactive,inactive,inactive,inactive,,inactive,,inactive,inactive,inactive
CCC(C)(C#N)N=NC(C)(C#N)CC (centres undefined),inactive,inactive,inactive,inactive,inactive,inactive,,inactive,inactive,,inactive,inactive,inactive,inactive,inactive,inactive,inactive,inactive,inactive
CC(C)(O)C(Cl)(Cl)Cl,inactive,inactive,inactive,inactive,inactive,inactive,,inactive,inactive,inactive,inactive,inactive,inactive,inactive,inactive,inactive,inactive,,
CC(C)(C1CCC(O)CC1)C1CCC(O)CC1 (centres undefined),21.7 µM (active),inactive,inactive,inactive,inactive,inactive,,,inactive,inactive,27.3 µM (active),,inactive,inactive,,inactive,inactive,,
C=CCCC#N,inactive,inactive,inactive,inactive,inactive,inactive,,inactive,inactive,inactive,inactive,inactive,inactive,inactive,,inactive,,inactive,
C=CC=O,inactive,inactive,inactive,inactive,inactive,,inactive,inactive,inactive,inactive,inactive,inactive,inactive,inactive,inactive,inactive,,inactive,
C[C@H](CN1CCOCC1)C(C(=O)N1CCCC1)(c1ccccc1)c1ccccc1,inactive,inactive,inactive,inactive,inactive,inactive,,,inactive,,,inactive,inactive,inactive,,inactive,83.4 µM (active),,
NC(=O)OCCCc1ccccc1,inactive,inactive,inactive,inactive,inactive,inactive,,inactive,inactive,inactive,inactive,inactive,inactive,,inactive,inactive,,inactive,inactive
C=CCc1cc(OC)c2c(c1)OCO2,inactive,inactive,inactive,inactive,inactive,,inactive,inactive,inactive,inactive,,inactive,inactive,,inactive,inactive,,,inactive
